MEKK2 mut-MEK5 – signal of MEK5 binding to mutant human MEKK2 PB1 domain. bead flow cytometry, Alexa488-MEK5 binding to MEKK2 mutant. percent response, % at 10 µM. 290,000 compounds, 0.35% hits; in the data active means percent response above about 24%, passing the limit was not always enough
MEKK2wt PB1 HTS – raises or lowers MEK5 binding to wildtype human MEKK2 PB1 domain; Q9Y2U5; bead flow cytometry, Alexa488-MEK5 binding to MEKK2 WT; actives lie on both sides; binding response (% of control), % at 10 µM; 290,000 compounds, 1.1% hits; AID 1531; in the data active means binding response below about 67% or above about 130%
CRFR2-BP ag – agonists of human CRF-binding protein/CRF-R2 receptor complex; HEK293 CRF-R2/CRF-BP, calcium dye fluorescence (FLIPR); percent of saturating CRF peptide response; 350,000 compounds, 0.46% hits; AID 588473; activation, % at 13.2 µM;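 active means activation of at least 50%, plus an integration ratio under a set limit after plate pattern correction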;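 further: plate controls were neutral control wells without compound for no effect and CRF at EC100 for full effect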
CRFBP-R2 block – blocks CRF-induced signaling of the CRF-BP/CRF-R2 complex; HEK293 CRF-R2/CRF-BP, CRF-induced calcium fluorescence; inhibition, % at 11.8 µM; 350,000 compounds, 0.59% hits;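 active means inhibition of the ligand-induced calcium signal above about 50% at the single tested concentration, limit read from the data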
MEKK3 PB1 HTS – raises or lowers MEK5 binding to the human MEKK3 PB1 domain | Q99759 | bead-based flow cytometry, Alexa488-MEK5 binding to MEKK3; actives lie on both sides; 0 = blocked by unlabeled MEK5, 100 = vehicle | binding response (% of control), % at 10 µM | 290,000 compounds, 1.4% hits | AID 1529;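 active means binding response more than 3 SD above or below the average of its plate-row segment, actives on both sides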;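 further: Alexa488 bead fluorescence after subtracting the streptavidin-only scavenger bead signal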
Target sequence (Q99759 whole entry, looked up, the tested form may be a part): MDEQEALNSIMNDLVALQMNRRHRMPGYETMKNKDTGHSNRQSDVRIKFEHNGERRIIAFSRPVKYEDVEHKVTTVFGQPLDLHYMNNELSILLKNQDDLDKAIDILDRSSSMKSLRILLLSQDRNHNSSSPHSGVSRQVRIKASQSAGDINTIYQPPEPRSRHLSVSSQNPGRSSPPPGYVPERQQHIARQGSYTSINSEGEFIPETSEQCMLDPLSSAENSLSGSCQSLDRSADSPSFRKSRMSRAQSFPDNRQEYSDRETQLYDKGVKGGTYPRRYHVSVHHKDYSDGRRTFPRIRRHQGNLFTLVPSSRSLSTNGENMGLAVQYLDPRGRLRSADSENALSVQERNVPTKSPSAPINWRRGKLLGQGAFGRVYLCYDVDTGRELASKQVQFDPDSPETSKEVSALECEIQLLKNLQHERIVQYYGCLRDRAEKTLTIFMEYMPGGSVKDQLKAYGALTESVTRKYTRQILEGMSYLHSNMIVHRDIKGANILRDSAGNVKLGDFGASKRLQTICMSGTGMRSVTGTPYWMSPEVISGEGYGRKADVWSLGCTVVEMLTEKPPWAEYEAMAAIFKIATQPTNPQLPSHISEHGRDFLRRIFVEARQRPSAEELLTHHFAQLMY
ABCB6 inh MLPCN – blocks the human ABCB6 transporter | Q9NP58 | K562-ABCB6 porphyrin accumulation, flow cytometry, 1 h; stronger effect = lower value | fluorescence ratio to DMSO, % at 10 µM | 360,000 compounds, 0.19% hits | AID 602162;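 active means fluorescence ratio to DMSO below 75%, the collection mean minus 3 SD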;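 further: signal is porphyrin accumulated inside mitochondria; 100% equals median channel fluorescence of DMSO control wells; lower ratio means ABCB6 inhibition with less porphyrin fluorescence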
MEKK2wt confirm – raises or lowers MEK5 binding to wildtype human MEKK2, retest | shares compounds with MEKK3 PB1 HTS | bead flow cytometry, Alexa488-MEK5 binding to MEKK2 WT; actives lie on both sides | binding response (% of control), % at 10 µM | 5,900 compounds, 2.4% hits | AID 1892; in the data active means binding response below about 16% or above about 210%; inactive means in between
MEKK2mut-MEK5 – signal of MEK5 binding to mutant human MEKK2, retest. bead flow cytometry, Alexa488-MEK5 binding to MEKK2 mutant. percent response, % at 10 µM. shares compounds with MEKK3 PB1 HTS. AID 1893. 5,900 compounds, 2% hits; in the data active means percent response mostly above about 71%, no sharp cut-off; inactive means mostly below about 38%;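 further: higher means compound restores mutant binding toward wildtype level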
MEKK3 confirm – confirmation of inhibitors of MEK5 binding to human MEKK3; bead flow cytometry, Alexa488-MEK5 binding to MEKK3; stronger effect = lower value; 5,900 compounds, 1.8% hits; shares compounds with MEKK3 PB1 HTS; AID 1894; binding response (% of control), % at 10 µM;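 active means binding response below 72% of control, or above a set upper limit, though filed actives all read lower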;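 further: 100% = DMSO only wells and 0% = binding blocked by excess unlabeled MEK5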
* = called active by the depositor; / = no result shown; [ ] = remark or other dose. This is a sample that favours compounds with a hit; in the whole collection about 2.9% have one here.

SMILES	MEKK2 mut-MEK5	MEKK2wt PB1 HTS	CRFR2-BP ag	CRFBP-R2 block	MEKK3 PB1 HTS	ABCB6 inh MLPCN	MEKK2wt confirm	MEKK2mut-MEK5	MEKK3 confirm
Cc1cccc(N(Cc2cc3ccc(C)cc3[nH]c2=O)C(=O)c2ccco2)c1	25.0	125.0	-2.4	-2.1	133.0*	94.0	101.0	-2.0	103.0
CC(C)N(CCCNC(=O)C1CCN(C(=O)c2cc3sccc3n2C)CC1)Cc1ccccc1	0.0	107.0	0.2	3.1	99.0	97.0	/	/	/
CCOc1cc(CNCCCN2CCOCC2)ccc1OCC(=O)Nc1cccc2ccccc12	18.0	141.0*	5.3	-23.0	106.0	107.0	115.0	-1.0	99.0
COC(=O)CCC(=O)OC1(C)C(=O)C2=CN(C(CO)CO)C(c3ccc(OC)cc3)=CC2=C(Br)C1=O (stereo not given)	-2.0	91.0	/	/	82.0*[inhibitor]	/	98.0	-2.0	93.0
Cn1c(/C=C(\C#N)C(N)=S)ccc1-c1ccc(Br)cc1	-6.0	62.0*[inhibitor]	2.8	-122.0	86.0	122.0	74.0	-16.0	100.0
CCN(CC)CCCN(C(=O)c1ccc(F)cc1)c1nc(-c2ccc(OC)cc2)cs1	24.0*	141.0*	0.2	-12.2	113.0	100.0	138.0	19.0	103.0
Cc1cccc(N=C2NC(=O)/C(=C/C=C/c3ccco3)S2)c1	-2.0	91.0	0.2	31.1	64.0*[inhibitor]	99.0	84.0	-14.0	94.0
C/C(=N\NC(=O)CNC(=O)C(c1ccccc1)c1ccccc1)c1ccc(C(C)(C)C)cc1	1.0	108.0	-1.6	19.5	162.0*	96.0	106.0	-1.0	98.0
CCN(CC)S(=O)(=O)c1ccc(C(=O)NCC(=O)NCCCc2ccccc2)cc1	3.0	101.0	1.4	-7.8	102.0	98.0	/	/	/
C=CCC(C)(NCc1ccccc1)c1ccco1 (stereo not given)	-16.0	2.0*[inhibitor]	-1.8	-4.5	2.0*[inhibitor]	102.0	106.0	1.0	97.0
COCCOC(=O)c1c(C)oc2ccc(NS(=O)(=O)c3ccccc3)cc12	0.0	98.0	-0.3	3.6	100.0	99.0	/	/	/
O=C1CC(N(CCc2ccccc2)C(=S)Nc2ccccc2)C(=O)N1c1ccc(Br)cc1 (stereo not given)	16.0	149.0*	9.8	-27.8	102.0	100.0	140.0	16.0	107.0
CN1CCN(Cc2ccc(Sc3ccc(Cl)cc3)c([N+](=O)[O-])c2)CC1	27.0	157.0*	3.6	-11.4	107.0	102.0	122.0	8.0	102.0
CC1(C)CC2(CCO1)C(Nc1ccccc1)=NC(=S)N2CC(N)=O (stereo not given)	9.0	102.0	-0.7	-0.6	104.0	97.0	/	/	/
O=C(OCC(=O)N1CCN(Cc2ccccc2)CC1)c1ccc(Cl)cc1	-42.0	6.0*[inhibitor]	-0.5	-11.0	4.0*[inhibitor]	108.0	99.0	-3.0	98.0
Clc1cccc(-c2sc(Nc3ccccc3)n[n+]2-c2ccccc2)c1Cl	13.0	135.0*	0.1	-11.0	104.0	98.0	135.0	15.0	103.0
CCOc1cccc2sc(N(CCCN(C)C)C(=O)Cc3ccccc3)nc12	75.0*	180.0*	1.2	-5.0	128.0	95.0	133.0	31.0	113.0
OCC1CCN(Cc2cn(Cc3ccccc3)nc2-c2cc3ccccc3o2)CC1	6.0	121.0	5.8	-12.2	106.0	91.0	/	/	/
O=C(c1ccc(Cl)cc1)C1CCN(C(=S)Nc2ccccc2)CC1	/	/	-1.6	2.7	/	97.0	/	/	/
CC(=O)Nc1ccc(N/C(N)=N/c2nc(C)cc(C)n2)cc1	-15.0	81.0	-1.8	-5.5	70.0	96.0	/	/	/
CC(=O)c1ccccc1NC(=O)COC(=O)/C=C/c1ccc(OC(F)F)cc1	/	/	3.4	-9.0	/	93.0	/	/	/
O=C1c2ccccc2S(=O)(=O)c2cc(N3CCN(c4ccccc4)CC3)ccc21	-1.0	98.0	-0.4	9.7	101.0	/	/	/	/
Cc1cc(C=C2C(=O)c3ccccc3C2=O)c(C)n1-c1ccc(Cl)cc1	/	/	16.7	-29.0	/	116.0	/	/	/
COc1ccc(NC(=O)c2sc(=O)n(Cc3cccc(C(F)(F)F)c3)c2C)cc1OC	/	/	/	/	/	100.0	/	/	/
Cc1ccccc1-c1nc(CN2CCC(C(=O)NCCCN3CCOCC3)CC2)c(C)o1	14.0	130.0	-1.5	-1.7	102.0	85.0	/	/	/
SMILES	MEKK2 mut-MEK5	MEKK2wt PB1 HTS	CRFR2-BP ag	CRFBP-R2 block	MEKK3 PB1 HTS	ABCB6 inh MLPCN	MEKK2wt confirm	MEKK2mut-MEK5	MEKK3 confirm
O=c1[nH]c(=O)n(Cc2ccco2)c2c1C(C(F)(F)F)(C(F)(F)F)N=C(CCC1CCCCC1)N2	0.0	97.0	1.3	-33.3	98.0	91.0	/	/	/
CCCc1ccc2oc(C(=O)N(C)CCn3ccnc3C)c(C)c2c1	24.0*	117.0	-0.1	4.3	113.0	98.0	104.0	-2.0	102.0
N#C/C(=C\C1=C(N2CCOCC2)C(=C/c2cccc([N+](=O)[O-])c2)/CC1)C(=O)Nc1ccccc1F	-7.0	/	-0.5	-33.9	9.0*[inhibitor]	426.0	92.0	-7.0	98.0
CN(C)C1(CN=Cc2cc(Cl)cc([N+](=O)[O-])c2O)CCCCC1	2.0	97.0	-1.4	6.4	100.0	93.0	/	/	/
c1coc(CNC2CCCCCCC2)c1	1.0	106.0	-1.0	-1.5	98.0	91.0	/	/	/
Cc1ccc(/C=C\c2nccc3c2[nH]c2ccccc23)cc1	26.0	174.0*	-3.0	-8.3	105.0	99.0	190.0	68.0	111.0
CCSc1ncc(Cl)c(C(=O)Nc2ccccc2)n1	-10.0	102.0	-6.1	-2.4	97.0	104.0	/	/	/
O=C(O)CCCC(=O)Nc1ccc(Oc2ncnc3cc(Cl)ccc23)nc1	26.0	128.0	-1.5	5.5	128.0*	95.0	98.0	-1.0	99.0
S=C(NC1CCCCC1)N1CCN(Cc2ccccc2)CC1	2.0	105.0	0.6	-17.7	143.0*	90.0	109.0	4.0	104.0
O=C(Nc1ccccc1N1CCOCC1)c1cccnc1	2.0	112.0	-0.7	-14.4	128.0*	98.0	106.0	0.0	104.0
CSc1cccc(NC(=S)NCCCN2CCN(c3ccc(F)cc3)CC2)c1	18.0	142.0*	0.0	-0.5	115.0	99.0	134.0	9.0	103.0
